# Screens (PubChem BioAssay)
# HSP90 refold inh: inhibitors of HSP90 luciferase refolding in rabbit reticulocyte lysate | luciferase refolding luminescence, 3 h | inhibition, % at 5.6 µM | hit rate 0.91% among 290,000 | AID 1789;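 active means inhibition above the screen-wide mean plus 3 SD, computed separately per campaign, cut at about 16% in these data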;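 further: inhibitors lower the luminescence because luciferase stays unfolded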
# TWEAK-Fn14 inh: TWEAK-Fn14 signaling inhibition; TWEAK-stimulated Fn14 reporter cells, luciferase luminescence, 8 h; inhibition, % at 10 µM; hit rate 2% among 360,000; in the data active means inhibition above about 50%
# LGR2 antag: blocks bursicon-induced cAMP signaling via Drosophila LGR2. HEK293 LGR2, CRE-luciferase, bursicon-stimulated, 4 h. inhibition, % at 9.99 µM. hit rate 0.35% among 380,000. AID 720647;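 active means drop in luminescence signal, shown as inhibition above about 50% in the replicate tests, limit read from the data, passing the limit was not always enough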;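 further: agonist challenge used bursicon conditioned medium at about half maximal strength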
# TROY signal inh: TROY signaling inhibition. AID 1347056. inhibition, % at 10 µM. hit rate 0.98% among 360,000. Q293 LMP1-TROYcd NF-kB luciferase reporter, 4 h;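 active means compounds whose plate-normalised and pattern-corrected inhibition of the luciferase reporter signal at the single screening dose is 50% or more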
# HSP90 inh confirm: HSP90 inhibition, confirmation assay; inhibition, % at 5.9 µM; AID 1846; hit rate 64% among 2,300; rabbit reticulocyte lysate, luciferase refolding luminescence, 3 h; shares compounds with HSP90 refold inh; in the data active means inhibition above about 18%
# luciferase ctr: counter-screen for HSP90 inhibitors: inhibitors of firefly luciferase | inhibition, % at 5.9 µM | shares compounds with HSP90 refold inh | hit rate 48% among 2,300 | purified native firefly luciferase, luminescence | AID 1847;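 active means inhibition above the mean inhibition of all tested sample wells plus 3 SD, cut at about 10% in these data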
# Target sequence (P08659 whole entry, looked up): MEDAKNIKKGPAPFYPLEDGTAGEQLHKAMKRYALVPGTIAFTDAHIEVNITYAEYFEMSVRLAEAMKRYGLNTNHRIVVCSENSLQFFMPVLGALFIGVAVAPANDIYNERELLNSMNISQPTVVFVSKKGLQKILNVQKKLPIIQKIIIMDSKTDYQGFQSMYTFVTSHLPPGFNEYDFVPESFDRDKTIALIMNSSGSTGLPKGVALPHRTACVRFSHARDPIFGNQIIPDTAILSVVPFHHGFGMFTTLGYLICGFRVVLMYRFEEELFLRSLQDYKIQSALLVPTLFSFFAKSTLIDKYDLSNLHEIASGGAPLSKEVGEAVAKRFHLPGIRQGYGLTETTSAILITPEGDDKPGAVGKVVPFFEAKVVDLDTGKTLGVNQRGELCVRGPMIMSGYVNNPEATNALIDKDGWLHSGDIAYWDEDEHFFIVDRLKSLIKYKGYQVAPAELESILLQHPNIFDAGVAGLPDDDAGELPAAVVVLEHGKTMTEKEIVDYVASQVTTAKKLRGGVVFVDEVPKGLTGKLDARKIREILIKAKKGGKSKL
# A number is an active result; . = inactive; / = no result given. Sampled rows, rich in hits. Any-hit rate of the full collection: about 2.2%.
SMILES,HSP90 refold inh,TWEAK-Fn14 inh,LGR2 antag,TROY signal inh,HSP90 inh confirm,luciferase ctr
Cn1c2ccccc2c(=O)n2c(=O)c3ccccc3cc12,18.8,/,/,/,22.6,.
Cc1ccc(S(=O)(=O)Nc2ccc3c(c2)C(=O)N([C@H](C)CO)C[C@H](C)[C@@H](CN(C)S(=O)(=O)c2ccc(C)cc2)O3)cc1,/,/,.,/,/,/
CCOC(=O)C1CCN(c2ccc(-c3cccs3)nn2)CC1,27,.,.,.,34,38
CCCC(=O)Nc1ccc(Cl)c(-c2nc3ncccc3o2)c1,23,.,.,.,.,.
CN(C)C(=O)C[C@@H]1C[C@@H]2c3cc(NC(=O)C4CCC4)ccc3O[C@@H]2[C@H](CO)O1,/,/,.,/,/,/
C[C@@H]1CN([C@H](C)CO)C(=O)c2cc(NC(=O)CCN3CCOCC3)ccc2O[C@@H]1CN(C)C(=O)Nc1ccc(F)cc1,/,/,.,/,/,/
O=C(O)c1ccc(NC2=C/C(=N/S(=O)(=O)c3ccccc3)c3ccccc3C2=O)cc1,86,97,99,50,93,.
COc1ccc(S(=O)(=O)N[C@H]2C=C[C@@H](CC(=O)N3CCN(c4ccccc4)CC3)O[C@H]2CO)cc1,/,/,.,/,/,/
COC(=O)c1ccc(-n2ccnc2)cc1,.,.,.,.,/,/
CCCC(C(=O)NCCC(C)C)N(Cc1ccccc1Cl)C(=O)c1snc(C(N)=O)c1N (stereo not given),17.0,.,.,.,.,.
O=C(NCc1ccccc1)C(=O)Nc1cccc(C(=O)O)c1,41.9,.,83.8,.,71.3,73.3
CNC[C@H]1OCCCC[C@H](C)Oc2ccc(NC(=O)Nc3ccccc3)cc2C(=O)N([C@@H](C)CO)C[C@@H]1C,/,/,.,/,/,/
c1ccc2nc(-c3nc4ccccc4[nH]3)ccc2c1,25.7,82.2,/,.,72.4,62.0
CC1CN(C(=O)COC(=O)c2ccc(C#N)cc2)CC(C)O1 (stereo not given),48,.,.,.,.,.
CO[C@H]1CN(C)C(=O)c2ccc(NS(C)(=O)=O)cc2OC[C@@H](C)N(CC2CCOCC2)C[C@H]1C,/,/,.,/,/,/
O=C(Nc1nc2cc3c(cc2s1)OCCO3)c1cccs1,39,89,76,61,62,59
COCC(=O)Nc1ccc2c(c1)C(=O)N(C)[C@@H]1CC[C@@H](CC(=O)NCC3CCCCC3)O[C@H]1CO2,/,/,.,/,/,/
CCOc1ccc(C(=O)Nc2ccc3c(c2)OCCO3)cc1,22,.,.,.,37,16
O=C1C(Nc2ccc(O)cc2)=C/C(=N/S(=O)(=O)c2cccs2)c2ccccc21,73,95,100,58,91,.
COCCNS(=O)(=O)c1cc(OC)c(Cl)cc1Cl,17.5,/,/,/,.,.
CC(=O)NN1C(=O)c2ccc3c4c(ccc(c24)C1=O)C(=O)N(NC(C)=O)C3=O,44.7,.,.,.,29.6,.
Cc1cccc(NC(=O)c2sc3nc(-c4ccccc4)cn3c2C)n1,27.0,.,.,.,.,.
CCOC(=O)c1cn2nc(Oc3ccccc3)ccc2n1,.,.,.,.,/,/
Cc1cccc(NC(=O)c2sc3nc(-c4ccc(F)cc4)cn3c2C)n1,.,.,/,.,/,/
O=C(C=Cc1cccs1)c1cccs1,/,.,.,.,/,/
SMILES,HSP90 refold inh,TWEAK-Fn14 inh,LGR2 antag,TROY signal inh,HSP90 inh confirm,luciferase ctr
C[C@@H]1CN([C@@H](C)CO)C(=O)Cc2cc(NS(=O)(=O)c3cn(C)cn3)ccc2O[C@H]1CN(C)Cc1ccc(C(=O)Nc2ccccc2N)cc1,/,/,.,/,/,/
COC(=O)C(Cc1ccc(O)cc1)NC(=O)c1ccc2c(c1)OCCO2 (stereo not given),26.0,.,.,.,40.7,28.1
CCCC(=O)Nc1ccc2c(c1)C(=O)N(C)C[C@@H](OC)[C@H](C)CN(C(=O)c1ccncc1)[C@H](C)CO2,/,/,.,/,/,/
Cc1c(-c2ccccn2)c(=O)[nH]n1-c1ccc(F)cc1,21.7,50.8,.,.,29.6,.
CCNC(=O)[C@@H]1[C@@H](CO)[C@@H]2Cn3c(ccc(-c4ccccc4)c3=O)[C@@H]2N1C(=O)C1CCC1,/,/,.,/,/,/
Cc1nc(NC(=O)c2ccccc2)sc1-c1csc(Nc2ccc(Cl)cc2)n1,36.5,/,/,/,25.7,.
O=c1[nH]c(Nc2ccccc2)cc2ccccc12,17.4,.,.,.,25.0,.
CCC(=O)NC(c1ccc(Cl)cc1Cl)c1ccc2cccnc2c1O (stereo not given),.,.,.,.,/,/
COc1ccc2c(c1)C1=C(CC2)C(c2ccc(C)cc2)NC(=S)N1 (stereo not given),.,.,/,.,/,/
O=C(O)c1ccc(Nc2nc3ccccc3nc2NS(=O)(=O)c2cccs2)cc1,.,.,.,.,/,/
CN1c2ccc(-c3cccc(F)c3)cc2[C@@H]2[C@@H](CCN2C(=O)Cc2ccccc2)[C@H]1CO,/,/,.,/,/,/
O=C(N/N=C/c1cc(Br)c(O)c(Br)c1O)c1cccnc1,.,.,.,.,/,/
C[C@H](CO)N1C[C@H](C)[C@H](CN(C)Cc2ccc(Oc3ccccc3)cc2)Oc2ccc(NC(=O)Nc3ccc4c(c3)OCO4)cc2CC1=O,/,/,.,/,/,/
CCOc1ccc(C(=O)OCC(=O)NCc2ccco2)cc1OCC,31,.,/,.,.,.
CCc1ccc(S(=O)(=O)/N=C2\C=C(Nc3cccc(C(=O)O)c3)C(=O)c3ccccc32)cc1,69,98,.,.,82,.
